An excerpt weighted towards active compounds, which were near 3% of everything screened.
ROMK primary: human ROMK K+ channel modulation, primary screen | Tet-inducible ROMK, thallium flux fluorescence; actives lie on both sides | B-score at 10 µM | hit rate 2% among 130,000;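 active = signal ratio slope over the read window, or its plate-corrected B-score, at least 3 SD from the plate mean, either direction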;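 note: B-score of the F/F0 ratio slope over 7 to 12 s after thallium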
Target sequence (P48048 whole entry, looked up): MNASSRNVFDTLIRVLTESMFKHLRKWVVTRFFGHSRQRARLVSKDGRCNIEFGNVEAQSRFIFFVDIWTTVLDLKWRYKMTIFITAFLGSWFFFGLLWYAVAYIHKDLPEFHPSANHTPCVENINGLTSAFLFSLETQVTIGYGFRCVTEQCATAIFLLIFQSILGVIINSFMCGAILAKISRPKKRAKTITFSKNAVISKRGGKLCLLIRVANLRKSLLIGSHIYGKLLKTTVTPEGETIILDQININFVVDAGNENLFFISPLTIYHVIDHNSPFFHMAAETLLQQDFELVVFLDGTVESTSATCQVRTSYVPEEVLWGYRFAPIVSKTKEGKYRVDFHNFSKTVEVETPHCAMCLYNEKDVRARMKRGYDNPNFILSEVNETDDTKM
HMGR II inh: blocks class II HMG-CoA reductase of Enterococcus faecalis | inhibition, % at 10 µM | purified E. faecalis HMGR, NADPH absorbance 340 nm kinetic | hit rate 0.41% among 190,000;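 active = inhibition above a set limit, the median over all tested compounds plus 3 SD, cut at about 9.5% in these data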;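 note: enzyme runs in reverse so mevalonate oxidation gives rising NADPH absorbance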
14-3-3 Bad PPI: disrupts binding of bovine 14-3-3 zeta to phospho-Bad peptide; AID 781; P63103; inhibition, % at 21.7 µM; TR-FRET 14-3-3zeta/Dy647-pBad peptide displacement, 1 h; hit rate 0.71% among 220,000;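 active = inhibition above about 70%, limit read from the data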
Target sequence (P63103 whole entry, looked up): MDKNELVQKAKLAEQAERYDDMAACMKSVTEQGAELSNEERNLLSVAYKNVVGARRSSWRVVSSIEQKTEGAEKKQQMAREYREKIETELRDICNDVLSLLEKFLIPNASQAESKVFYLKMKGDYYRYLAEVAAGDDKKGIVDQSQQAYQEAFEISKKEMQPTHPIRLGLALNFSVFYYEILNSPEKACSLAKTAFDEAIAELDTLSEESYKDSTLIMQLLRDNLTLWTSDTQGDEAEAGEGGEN
TNF death inh: inhibitors of TNF-alpha induced necroptosis in Jurkat FADD-/- cells. Jurkat FADD-/- TNF necroptosis rescue, ATP luminescence, 24 h; 0 = TNF only, 100 = no-TNF cells. activation (protection from cell death), % at 10 µM. hit rate 0.068% among 220,000;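 active = activation, meaning protection from cell death, of at least 50% relative to plate controls; inactive = activation below 50%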;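 note: necroptosis triggered by 40 ng/mL TNF-alpha added together with compound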
zVAD death inh: blocks zVAD induced death of L929 cells; L929 zVAD necroptosis rescue, ATP luminescence, 24 h; with zVAD 60 µM; viability rescue, % at 10 µM; hit rate 0.38% among 220,000;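 active = activation, scaled between plate controls, above about 75%, limit read from the data; inactive = activation under that limit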
m-calpain inh: inhibitors of pig calpain II | hit rate 0.37% among 220,000 | inhibition, % at 16 µM | purified calpain II, fluorogenic peptide substrate, 30 min | AID 1236;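 active = inhibition above about 50%, limit read from the data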
Of the large screens only hits and unclear results are named; the others gave an inactive call; [ ] = remark or other dose.

CC(C)(C)C(=O)Nc1cc(C(F)(F)F)ccc1-n1ccnc1	HMGR II inh 13
O=C1CN=C(Nc2ccccc2)N1Cc1cccs1	14-3-3 Bad PPI 72 (no result: ROMK primary)
Cc1c2cc(O)c(=O)cc-2oc2cc(O)c(O)cc12	14-3-3 Bad PPI 93 (no result: ROMK primary)
CNC(=S)Nc1cc(C)ccc1OC(F)F	none
Cc1ccc(CNCC2CCCO2)s1 (centres undefined)	14-3-3 Bad PPI 90
CCOC(=O)CCCc1sc(N)nc1-c1[nH]c(=O)[nH]c1C	14-3-3 Bad PPI 80
CC(=O)N1N=C(c2cccc([N+](=O)[O-])c2)OC1(C)CC(=O)Nc1ccccc1 (centres undefined)	14-3-3 Bad PPI 81[fluorescence artefact?]
Cc1cc(C)cc(Nc2ncc3c(n2)CCCC3=O)c1	none (no result: ROMK primary)
COc1ccc(CNC(=O)COC(=O)c2ccccc2C(=O)c2ccccc2)cc1	none
O=C(Nc1ccc(Cl)cc1C(=O)N1CCOCC1)c1cccc([N+](=O)[O-])c1	none (no result: ROMK primary)
C#CCn1c(-c2cccs2)nc2ccccc21	HMGR II inh 14
CC1CC(NC(=O)/C=C/C(=O)O)CC(C)(C)C1 (centres undefined)	none (no result: ROMK primary, HMGR II inh)
COc1ccc(Br)cc1/C=C/C(=O)c1ccc(NC(C)=O)cc1	zVAD death inh 88 (no result: ROMK primary)
NC(=S)NNC(=O)c1ccccc1	none (no result: ROMK primary)
O=C(CCN1C(=O)/C(=C/c2ccc3c(c2)OCO3)SC1=S)NNC(=O)c1cccnc1	14-3-3 Bad PPI 71
O=C(NCC1CCCO1)c1cc(C(=O)C2CCCCC2)c[nH]1 (centres undefined)	none
COc1ccccc1N1CCN(S(=O)(=O)c2c(C)[nH]c(=O)[nH]c2=O)CC1	none
CC(C)(C)c1nnc(NC(=O)NS(=O)(=O)c2ccccc2)s1	none (no result: ROMK primary)
CCOC(=O)/C(C#N)=C1\CCCN1CC(N)=S	none
Cc1sc(-n2c(C)cc(/C=C3\SC(=S)NC3=O)c2C)c(C#N)c1C	HMGR II inh 11
COc1ccc(C(=O)N2CCC(C(=O)Nc3ccc4c(c3)OCO4)CC2)cc1	none
CC1CCC(NC(=O)CN(C)S(=O)(=O)c2cnc[nH]2)CC1 (centres undefined)	none
O=C(Nc1cc(Cl)cc(Cl)c1)C(c1ccccc1)N1CCCCC1 (centres undefined)	none
Cc1c(Cl)cnc(NC(=O)COC(=O)c2ccc3ncsc3c2)c1Cl	14-3-3 Bad PPI 70 (no result: ROMK primary)
COc1ccc2nc(NC(=O)CCn3cccc3)sc2c1	zVAD death inh 92
CCn1c(CNc2ccccc2Cl)nnc1SCC(=O)OC1CCCCC1	none
O=C(N/N=C/c1c(O)n(Cc2ccccc2)c(=O)c2ccccc12)c1cccnc1	ROMK primary -4.4
O=C(OCc1nnc(-c2ccccc2)o1)c1ccc2c(c1)OCO2	m-calpain inh 72 (no result: ROMK primary)
Cc1ccccc1NC(=O)COC(=O)CCc1ccccc1	m-calpain inh 64
Clc1ccc(-c2csc(N/N=C\c3cccnc3)n2)cc1	14-3-3 Bad PPI 76
CCCCNC(=O)C(=O)NCCCn1ccnc1	none
Cc1cc(=O)c2cccc(Br)c2[nH]1	HMGR II inh 12 (no result: ROMK primary)
O=C1CC(=C(c2ccccc2)c2ccccc2)C(=O)N1CCCCN1CCN(c2ccccc2)CC1	14-3-3 Bad PPI 76
C=CCOc1ccc(Br)cc1CNC(C)(C)CO	none (no result: ROMK primary)
O=C(Nc1nc(-c2ccccn2)cs1)c1cc2ccccc2o1	none
CCN1CCN(c2cc(C)c3cc(NC(=S)NCc4cccs4)ccc3n2)CC1	m-calpain inh 51
COCCNC(=O)C(OC(=O)CC1Sc2ccccc2NC1=O)c1ccccc1 (centres undefined)	none
CC(=O)c1ccc(OCCOc2ccc(C#N)cc2)cc1	none (no result: ROMK primary, HMGR II inh)
O=C(c1cccc(N2C(=O)C3C4C=CC(C4)C3C2=O)c1)N1CCCCCC1 (centres undefined)	14-3-3 Bad PPI 77
O=C(C1=C[C@H](C2CC2)C[C@H](OCc2ccc(CO)cc2)O1)N1CCOCC1	none (no result: ROMK primary)
Cc1c(/C=N/n2cnnc2)c2ccccc2n1C	14-3-3 Bad PPI 71[fluorescence artefact?] (no result: ROMK primary)
CCN(CC(=O)NCc1cccs1)C(=O)c1cccc(S(=O)(=O)N2CCc3ccccc32)c1	none
COc1ccc(C(=O)CCC(C)(C)[N+](=O)[O-])cc1	HMGR II inh 12
CCOC(=O)c1c(N)sc(C(=O)OCCOC)c1C	HMGR II inh 13
O=C(Nc1ncccc1Cl)C1COc2ccccc2O1 (centres undefined)	none
O=P(O)(COc1ccccc1)COc1ccccc1	14-3-3 Bad PPI 72 (no result: ROMK primary)
CC(CCCC(C)(C)O)NC(=O)c1ccc(OC2CCN(C(=O)C3CC3)CC2)cc1 (centres undefined)	HMGR II inh 10
NC(=O)CCS(=O)(=O)c1ccc(Cl)cc1	none (no result: ROMK primary)
COc1ccc(COC(=O)NC2CCN(S(=O)(=O)c3ccc(OC)cc3)CC2)cc1	none (no result: ROMK primary)
Cc1ccc(OCC(O)CN2C(=O)NC(C)(C)C2=O)cc1 (centres undefined)	HMGR II inh 14
CCOc1ccc(NC(=S)N(CCCN2CCOCC2)Cc2cn(C)c3ccccc23)cc1	none
CC(C)N1CCC(=NNC(=O)c2ccc(Br)o2)CC1	ROMK primary 2.7
CCn1c([N+](=O)[O-])nc2c1c(=O)[nH]c(=O)n2C	TNF death inh 51
Nc1cc(S(=O)(=O)N2CCCCC2)ccc1Oc1ccc(Cl)cc1	m-calpain inh 64
CC(C)Oc1cccc(C(=O)NC2=NCCS2)c1	14-3-3 Bad PPI 80
Cc1nn(CCC(N)=O)c2nc(-c3cccs3)cc(C(F)(F)F)c12	none
CCOC(=O)N1CCN(C(=O)CSc2ccc(-c3cccnc3)nn2)CC1	HMGR II inh 10
CCN(C(=O)Cc1ccccc1OC)c1nnc(-c2ccncc2)s1	14-3-3 Bad PPI 79
CSc1sc(C(=O)NCC2CC2)cc1S(=O)(=O)C(C)C	none (no result: HMGR II inh)
CC(=O)[C@@]1(O)CC[C@H]2[C@@H]3CCC4=CC(=O)CC[C@]4(C)[C@H]3CC[C@@]21C	HMGR II inh 12 (no result: ROMK primary)
CCc1cc(=O)oc2cc3occ(C)c3cc12	none (no result: ROMK primary)
CC1OC(OC2C(OC3C(O[C@H]4CC[C@]5(C)C6C=C[C@]78OC[C@@]9(CC[C@@H](C)[C@H](C)C97)[C@H](O)C[C@@]8(C)[C@]6(C)CC[C@H]5C4(C)C)OC(C)C(O)C3O)OC(CO)C(O)C2O)C(O)C(O)C1O (some centres undefined)	none (no result: ROMK primary, HMGR II inh)
CCCC(c1nnnn1Cc1ccco1)N1CCC(C(N)=O)CC1 (centres undefined)	14-3-3 Bad PPI 71 (no result: ROMK primary)
Oc1ccccc1Nc1nc(NCC2CCCO2)c2ccccc2n1 (centres undefined)	14-3-3 Bad PPI 77
COc1ccc(-c2ccc([C@H]3[C@@H]4C=CCC[C@@]4(C)C(=O)N3Cc3ccccc3)c(F)c2)cc1	none (no result: ROMK primary, HMGR II inh)
O=C(COc1ccc(/C=N/NC(=O)c2cc3ccccc3o2)cc1Cl)Nc1ccccc1	14-3-3 Bad PPI 79 (no result: ROMK primary)
CN(C)N=Nc1ccc(S(N)(=O)=O)cc1	none
O=C(CCn1nc(-c2ccc(Cl)cc2)c2ccccc2c1=O)Nc1cccnc1	none

Assay outcomes deposited in PubChem BioAssay by several laboratories.
